Out of some 68,000 compounds screened, about 2,700 (4%) showed an effect of 50% or more. This excerpt belongs to a sample that is enriched for strong results.

49 compounds from ChEMBL document CHEMBL4513216, “Probing the Open Global Health Chemical Diversity Library for Multistage-Active Starting Points for Next-Generation Antimalarials” (ACS Infect Dis, 2020) can be followed below.

The test system of this assay is Plasmodium berghei. Put plainly: Screen against P. berghei liver stage (PbLuc), transformed with Luciferase, at 2uM. The assay is classed as functional, HepG2. The settings on record: tested at 2 uM.
On to `O=C1CC(c2ccccc2)C2(CCN(Cc3nccs3)CC2)N1` (centres undefined), for which the INHIBITION came to -4.2%.
In the case of `CN(Cc1ccc([S+](C)[O-])cc1)c1ccc(Br)cn1` (centres undefined), the INHIBITION is on record as 67.28%.
Next, `CC(C)NS(=O)(=O)c1cc(C(=O)O)cc(-c2ccccc2F)c1`: 38.83%.
Under `Cn1cc(-c2cnc(N3CCOCC3)nc2)cc1C(=O)NCCC#N` stands -0.45%; under `COc1ccc(CC(=O)NC(C)c2nc3cccnc3n2C(C)C)cc1` (centres undefined), -39.63%; under `Cc1ccccc1NC(=O)N1CCN(Cc2noc(C3CC3)n2)CC1`, 71.93%.
Take `O=C(Cc1cccs1)N1CCC2(CCCN(CC3CCOCC3)C2)C1` (centres undefined): the INHIBITION turned out to be 54.62%.
Next, `CN(Cc1ccc(C(=O)Nc2sccc2C#N)cc1)Cc1ccno1`: 26.74%; `CCS(=O)(=O)N(C)C1CCN(C(=O)c2cccc(Cl)c2)CC1`: -41.98%; `COCCN1CCN(C(=O)C(c2cccc(F)c2)N(C)C)CC1` (centres undefined): 48.21%.
Under `O=C([C@H]1C[C@@H]2CCN(c3cccc(F)c3)C[C@H]2O1)N1CCCC1` stands 39.51%; under `Cc1cnc(CNc2ncc(C)c(-c3cnn(C)c3)n2)cn1`, -20.35%; under `Cc1cc(C(F)(F)F)nc(CCNC(C)Cn2ccnc2)n1` (centres undefined), -15.14%.
In the case of `Cc1nccc(NCc2cncc3c2CCN(CC2CC2)C3)n1`, the INHIBITION is on record as 25.86%.
Under `OCC1(Cc2ccc(F)cc2F)CCCN(Cc2ccncc2)C1` (centres undefined) stands 61.48%.
Under `CCOc1cc(C)nc(N2CCN(C(=O)c3cn[nH]c3CC)CC2)n1` stands 38.76%; under `O=C(NCC1CC1)C1CN(C(=O)Nc2ccccc2)CC12CCOCC2` (centres undefined), -48.3%; under `Cc1cnc(CNC(=O)[C@@]23CCO[C@@H]2CCN(c2ncccn2)C3)cn1`, 4.08%.
Under `CCOC(=O)N1C[C@@H]2CC[C@H]1CN(Cc1ccccc1)C2` stands 18.19%; under `Cc1nn(C)c(N(C)C)c1CNCc1cccc(CN(C)C(C)C)c1`, 44.39%.
As for `Cc1ccc(-n2ncc3c2CCCC3N)cc1C` (centres undefined), the INHIBITION was found to be -13.35%.
In the case of `COCc1nc(C(=O)N2CCCCC2Cn2cc(C)cn2)cs1` (centres undefined), the INHIBITION amounted to 29.71%.
In the case of `CNC(=O)CN(C)c1cncc(OCc2ccccc2)n1`, the INHIBITION is -22.24%.
Next, `O=C(NCC1CCN(c2ncccn2)CC1)c1cnccn1`: 26.66%.
Take `Cc1cc(-c2nn(C)c(Cl)c2CN2CCCCC(N)C2)no1` (centres undefined): the INHIBITION came to 51.81%.
Under `COc1ccc(F)c(CN2CCCC(O)(CNCc3ccoc3)C2=O)c1` (centres undefined) stands -11.8%; under `OCCn1nccc1C1CCN(CCOc2cccc(F)c2)CC1`, 53.98%; under `CC(C)N(C)Cc1nnc2n1CCN(Cc1ccncc1)CC2`, -2.32%.
As for `CN(C)CCCNC(=O)c1ccnc(OCc2ccccc2)c1`, the INHIBITION amounted to 52.85%.
Consider `COc1ccc(CNC(=O)N2CCC(Cc3cnn(C)c3)C2)cc1C` (centres undefined), for which the INHIBITION is recorded as 20.28%.
Next, `CCN(Cc1noc(C)n1)C(=O)CC1C(=O)NCCN1CC(C)(C)C` (centres undefined): 55.84%.
Under `CCN(Cc1nccn1C)C(=O)c1ccc(NCc2ccccc2)nc1` stands 8.89%; under `CN(C)C(=O)CN1CCC2(C1)CN(CC1CCOC1)C2` (centres undefined), -54.01%; under `OC1(c2ccccc2F)CCN(Cc2ccccc2N2CCCC2)CC1`, 14.73%.
Take `O=C1OCCN1CCNC(=O)C1(N2CCCCC2)Cc2ccccc2C1`: the INHIBITION stood at 51.96%.
As to `CCS(=O)(=O)N1CCC2(CC1)CN(C(=O)N(C)C)Cc1ccccc12`, the INHIBITION came to 6.79%.
Next, `CCOCCNC(=O)c1ccc(OC)cc1I`: 30.48%.
Next, `CC(=O)N1C[C@H]2CC[C@@H](C1)N(S(=O)(=O)c1ccc(F)cc1Cl)C2`: -11.81%.
Next, `CCC(O)CNc1ccc(-c2nc(CC(C)C)no2)cn1` (centres undefined): 69.71%.
For the compound `CNC(=O)COc1ccc(CNCc2c(C)nn(C)c2N(C)C)cc1`, the INHIBITION is -5.7%.
`Cc1ccc(-c2cc(CN3CCCC(Cn4cncn4)C3)on2)cc1` (centres undefined): the INHIBITION stood at -23.18%.
Next, `O=C(NCc1cccc(F)c1F)c1cc(CN2CCCC(O)C2)on1` (centres undefined): -81.33%.
Next, `c1ccc(C2CCN(c3ncnc4c3CCNC4)CC2)cc1`: -3.14%.
Under `O=C(c1ccc(S(=O)(=O)N2CCSCC2)cc1)N1CCC(O)C1` (centres undefined) stands -57.76%; under `O=C(NCCCc1ccco1)c1ccc(N2CCOCC2)cc1`, -89.85%; under `CCn1cncc1CNc1ccc(-c2nc(CC(C)C)no2)cn1`, -15.11%.
On to `Cc1cnc(C(=O)N2C[C@@H]3CC[C@H]2CN(Cc2cscn2)C3)[nH]1`, for which the INHIBITION was -0.62%.
Next, `CN1CCN(C(=O)N2CCCC(c3nccn3CC3CCC3)C2)CC1` (centres undefined): -18.71%.
Next, `CCN(Cc1ccncc1)C1CCCN(C/C=C/c2ccc(F)cc2)C1` (centres undefined): 27.95%.
